{
  "source": "PubChem BioAssay (NCATS)",
  "note": "Records with an inconclusive call do not appear. Entries that show only a call come without a potency. Active and inactive are the calls of the source. The call rests on the fitted dose curve; in most records, active means well fitted inhibition curve with a large enough effect; inconclusive means small, poorly fitted or top-dose-only effect; inactive means no such curve, though single readings can be large or run the other way.",
  "data": [
    {"biological_target": "Retinal dehydrogenase 2 (Homo sapiens) (UniProt O94788)", "experiment": "qHTS for Inhibitors of the Aldehyde Dehydrogenase Family (ALDH1A2) Confirmation screens (AID 2061314); further: nearly all actives have a fitted effect of over 65% in size; further: potency means the concentration at half of the fitted maximal effect", "details": "ALDH1A2 enzyme inhibition qHTS confirmation; series mostly up to 45.9 µM", "values": [
      {"compound": "COc1cc(OC)cc(C(=O)NCCc2csc3nc(-c4ccccc4F)nn23)c1", "Potency": "inactive"},
      {"compound": "COc1cc(-c2noc(-c3ccc(NC4CCCCC4)c([N+](=O)[O-])c3)n2)cc(OC)c1OC", "Potency": "inactive"},
      {"compound": "CCOc1ccccc1NC(=O)CN(C)S(=O)(=O)c1ccc(C(=O)N2CCOCC2)s1", "Potency": "inactive"},
      {"compound": "CCOc1ccc(S(=O)(=O)N2CCN(c3ccccc3)CC2)cc1C(N)=O", "Potency": "inactive"},
      {"compound": "O=C(COc1ccccc1-c1nc(-c2ccccc2)no1)Nc1ccc([N+](=O)[O-])cc1", "Potency": "inactive"},
      {"compound": "Cn1cc(S(=O)(=O)N2CCCCC2)cc1C(=O)Nc1ccc(OC(F)(F)F)cc1", "Potency": "inactive"},
      {"compound": "COc1ccccc1CC(=O)NCc1cccnc1-n1cnc2ccccc21", "Potency": "inactive"},
      {"compound": "CN(C)C(=O)c1ccc(-c2cc[nH]c(=O)c2N)cc1", "Potency": "400 nM (active)"},
      {"compound": "CCOc1ccc(C(=O)N(Cc2ccc(C(C)C)cc2)Cc2ccco2)cc1", "Potency": "inactive"},
      {"compound": "Nc1c(-c2ccncc2)cc[nH]c1=O", "Potency": "634 nM (active)"},
      {"compound": "COc1ccccc1C(=O)Nc1ccc(-c2cc(C(F)(F)F)nn2-c2ccccc2)cc1", "Potency": "inactive"},
      {"compound": "COc1ccc(NC(=O)CN2C(=O)COc3ccc(S(=O)(=O)N4CCOCC4)cc32)cc1", "Potency": "inactive"},
      {"compound": "O=C(c1nccc2ccccc12)N1CCc2nc3cc[nH]n3c(=O)c2C1", "Potency": "inactive"},
      {"compound": "COc1ccc(C(=O)Nc2ccc(-c3cc(C(F)(F)F)nn3-c3ccccc3)cc2)cc1OC", "Potency": "inactive"},
      {"compound": "O=C(NCC(=O)N1CCOCC1)c1ccc(-c2cccc(C(F)(F)F)c2)cc1", "Potency": "inactive"},
      {"compound": "O=C1COc2cc([S+](=O)([O-])Nc3ccc(Cl)c(Cl)c3)c(Cl)cc2N1", "Potency": "14200 nM (active)"},
      {"compound": "O=S(=O)(Nc1ccc(OC(F)(F)F)cc1)c1ccc(N2CCCCS2(=O)=O)cc1", "Potency": "inactive"},
      {"compound": "CCOc1ccc(C(=O)Nc2ccc(NC(=O)c3ccccc3)cc2)cc1Br", "Potency": "inactive"},
      {"compound": "Cc1ccc(CN(C(=O)COc2ccc([N+](=O)[O-])cc2)c2ccccn2)cc1", "Potency": "inactive"},
      {"compound": "Nc1c(-c2ccccc2)cc[nH]c1=O", "Potency": "159 nM (active)"},
      {"compound": "O=c1cc2nc(-c3ccccc3)nc(SCc3cccc(Br)c3)n2[nH]1", "Potency": "inactive"},
      {"compound": "Cc1ccc(-n2c(SCc3ccccc3C)nc3[nH]ncc3c2=O)cc1C", "Potency": "inactive"},
      {"compound": "COc1ccc(CN(C)c2ccc(-c3nc(-c4ccccc4)no3)cc2[N+](=O)[O-])cc1", "Potency": "inactive"},
      {"compound": "CCOCc1cc(CN2CCN(c3cccc(C(F)(F)F)c3)CC2)c(O)c2ncccc12", "Potency": "inactive"},
      {"compound": "COc1ccc(OC)c(CNC(=O)C2CCCCN2S(=O)(=O)c2ccc(F)cc2)c1", "note": "(stereo not given)", "Potency": "inactive"},
      {"compound": "O=C(c1n[nH]c2ccccc12)N1CCCC(Cc2noc(-c3cnccn3)n2)C1", "note": "(stereo not given)", "Potency": "inactive"},
      {"compound": "CCOc1ccc(C(=O)Nc2ccc(S(=O)(=O)N3CCCCC3c3cccnc3)cc2)cc1", "note": "(stereo not given)", "Potency": "inactive"},
      {"compound": "CN(Cc1ccccc1C(F)(F)F)C(=O)c1ccc(Cl)nc1", "Potency": "inactive"},
      {"compound": "COc1ccc(S(=O)(=O)NCc2nc3nc(C)cc(C)n3n2)cc1OC", "Potency": "inactive"},
      {"compound": "COc1ccc(-c2nc(C(=O)Nc3ccc(C(C)=O)cc3)nn2-c2cccc(Cl)c2)cc1", "Potency": "inactive"},
      {"compound": "Cc1cc(C)n2nc(CNS(=O)(=O)c3cccc(Cl)c3)nc2n1", "Potency": "inactive"},
      {"compound": "COc1ccc(OC)c(N(CC(=O)NCc2ccccc2)S(=O)(=O)c2ccccc2)c1", "Potency": "inactive"},
      {"compound": "COc1cncc(Nc2cnc3ccc(-c4ccc(F)cc4)nn23)c1", "Potency": "inactive"},
      {"compound": "COC(=O)CSc1ccc2nnc(CCNS(=O)(=O)c3ccccc3)n2n1", "Potency": "inactive"},
      {"compound": "CN(CC(=O)Nc1ccc(OC(F)(F)F)cc1)S(=O)(=O)c1ccc2c(c1)CCC(=O)N2", "Potency": "inactive"},
      {"compound": "COc1ccc(NC(=O)CCc2c(C)nc3c(c2C)c(=O)n(C)c(=O)n3C)cc1OC", "Potency": "inactive"},
      {"compound": "Cc1nn(-c2ccc3nncn3n2)c(C)c1CCC(=O)Nc1ccc(OC(F)(F)F)cc1", "Potency": "inactive"},
      {"compound": "Cc1noc(Nc2sc3c(c2-c2nc4ccccc4s2)CCNC3)n1", "Potency": "25200 nM (active)"},
      {"compound": "COc1ccc(OC)c(S(=O)(=O)Nc2ccc3[nH]c(=O)[nH]c3c2)c1", "Potency": "inactive"},
      {"compound": "COc1ccc(OC)c(NC(=O)CSc2nnc3ccc4ccccc4n23)c1", "Potency": "inactive"}
    ]},
    {"biological_target": "Retinaldehyde dehydrogenase 3 (Homo sapiens) (UniProt P47895)", "experiment": "qHTS for Inhibitors of the Aldehyde Dehydrogenase Family (ALDH1A3) Primary screen (AID 2061315)", "details": "ALDH inhibition qHTS; series mostly up to 56 µM", "values": [
      {"compound": "CN(C)C(=O)c1ccc(-c2cc[nH]c(=O)c2N)cc1", "Potency": "inactive"},
      {"compound": "Nc1c(-c2ccncc2)cc[nH]c1=O", "Potency": "inactive"},
      {"compound": "O=C1COc2cc([S+](=O)([O-])Nc3ccc(Cl)c(Cl)c3)c(Cl)cc2N1", "Potency": "inactive"},
      {"compound": "Nc1c(-c2ccccc2)cc[nH]c1=O", "Potency": "inactive"},
      {"compound": "Cc1noc(Nc2sc3c(c2-c2nc4ccccc4s2)CCNC3)n1", "Potency": "inactive"}
    ]}
  ]
}
